HPGD block: blocks human HPGD enzyme activity; purified HPGD, NADH fluorescence kinetic, PGE2 substrate; Potency, µM, actives largely listed as inhibitors; actives 4.3% (n = 150,000)
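20 nM HPGD preincubated 15 min at room temperature with compound in 50 mM Tris-HCl pH 8, 0.01% Tween 20. Started with 1 mM NAD+ and 30 uM prostaglandin E2; NADH fluorescence (360/450 nm) read 5 times over 30-s intervals, last minus first.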
PNC assembly inh: blocks assembly of the perinucleolar compartment; PC3M PTB-GFP, PNC prevalence imaging, 16 h; active compounds read low; activity change (PNC), negative = inhibition, % at 10 µM; actives 3.1% (n = 140,000); AID 2417;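 active means readout at or below -70, meaning at least 70% loss of cells showing the perinucleolar compartment, a nuclear body marking cancer cells; inconclusive means readout between -30 and a set limit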
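PC3M cells stably expressing PTB-GFP, 750–1000 cells/well, treated 16 h at 37 °C with compound (23 nl of library stock), in duplicate. After paraformaldehyde fixation and Hoechst stain, imaged at 20x; PNC prevalence scored by image analysis.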
KinaseGlo FLuc: Kinase-Glo luciferase inhibition (counter-screen); Potency, µM (top dose mostly 38.3 µM), usual class: inhibitors; Q27757; actives 0.28% (n = 200,000); Kinase-Glo luciferase, ATP luminescence, 8 min; AID 1379; active means well fitted inhibition curve with a large enough effect; inconclusive means small, poorly fitted or top-dose-only effect; further: nearly all actives have a fitted effect of over 60% in size
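Inhibition of Kinase-Glo luciferase light generation was assessed at 10 uM ATP in pH 7.2 imidazole buffer, with luminescence measured after eight minutes at ambient temperature.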
LMNA splice mod: modulators of lamin A splicing | HeLa LMNA splicing GFP/RFP minigene ratio, 48 h | Potency, µM (titrated, usually from 46.1 µM), most hits filed as inhibitors | actives 0.01% (n = 200,000); active means well fitted inhibition curve with a large enough effect in the signal ratio, with a control signal flat, not every such curve was filed as active; inconclusive means small, poorly fitted or top-dose-only effect, or effect the other way, or a change in a side signal; the % refers to the signal ratio
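Read-out is the ratio of GFP to DsRed2 object intensity, acquired by 488 nm laser-scanning cytometry on HeLa lamin A-EGFP minigene reporter cells. Compound incubation 48 hrs at 37 °C in Opti-MEM with 2% FBS; DMSO 0.5% final.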
ALDH1A1 block: inhibitors of human aldehyde dehydrogenase 1A1; Purified ALDH1A1, NADH fluorescence, propionaldehyde substrate; Potency, µM (titrated, usually from 75.3 µM), most hits filed as inhibitors; actives 7.3% (n = 220,000)
Target sequence (P00352 whole entry, looked up): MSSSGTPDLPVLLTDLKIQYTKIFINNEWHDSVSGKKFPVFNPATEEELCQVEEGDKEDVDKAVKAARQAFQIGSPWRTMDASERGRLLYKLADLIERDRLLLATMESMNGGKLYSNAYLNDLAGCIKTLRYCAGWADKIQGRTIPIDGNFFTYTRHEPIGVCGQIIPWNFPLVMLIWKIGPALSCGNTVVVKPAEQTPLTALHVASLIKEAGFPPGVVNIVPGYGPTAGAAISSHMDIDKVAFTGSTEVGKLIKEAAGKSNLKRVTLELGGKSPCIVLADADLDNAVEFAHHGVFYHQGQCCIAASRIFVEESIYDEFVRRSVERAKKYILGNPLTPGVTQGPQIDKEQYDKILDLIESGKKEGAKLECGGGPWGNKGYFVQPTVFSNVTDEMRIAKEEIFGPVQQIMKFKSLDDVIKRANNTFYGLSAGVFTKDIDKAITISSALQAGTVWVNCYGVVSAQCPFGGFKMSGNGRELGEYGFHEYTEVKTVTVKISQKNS
IMPase inh: membrane-permeable compound that blocks inositol monophosphatase; P97697; CHO-M1 cells, IP1 accumulation, HTRF TR-FRET ratio; inhibition (IP1 accumulation), % at 46.1 µM; 120,000 tested, under 10 active; AID 901; active means well fitted curve in the direction sought with a large enough effect in the signal ratio, not every such curve was filed as active; inconclusive means small, poorly fitted or top-dose-only effect, or a change in a side signal; inactive means no such curve, though single readings can be large or run the other way; the % refers to the signal ratio;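 further: cells stimulated with carbachol in lithium chloride buffer; higher means more IMPase inhibition seen as more IP1 and lower FRET ratio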
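In this qHTS, compounds (final up to 46 uM) act on CHO-M1 cells that are then activated through the M1 receptor with carbachol, in pH 7.4 buffer containing 50 mM LiCl, for 30 min. IP1 accumulation is quantified by the IP-One immunoassay.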
A number is an active result; n = inactive; u = inconclusive; x = no result given; [ ] = remark or other dose. The list is not random: actives were taken first. Their share in the collection is about 10%. Unless noted, the call rests on the fitted dose curve; in most records, active means well fitted inhibition curve with a large enough effect (not every such curve was filed as active); inconclusive means small, poorly fitted or top-dose-only effect, or another doubt; inactive means no such curve, though single readings can be large or run the other way.

SMILES | HPGD block | PNC assembly inh | KinaseGlo FLuc | LMNA splice mod | ALDH1A1 block | IMPase inh
COC1C(O)CC(=O)OC(C)C/C=C/C=C/[C@@H](OC2CCC(N(C)C)C(C)O2)C(C)C[C@@H](CC=O)[C@@H]1O[C@H]1OC(C)[C@H](O[C@@H]2C[C@@](C)(O)C(O)C(C)O2)C(N(C)C)C1O (stereo not given in full) | n | x | n | x | n | x
CCn1c(SCC(=O)NC2CCCCC2)nnc1-c1cc2cccc(OC)c2o1 | 20µM | n | n | n | u | n
Cc1cc(C)c(NC(=O)C(=O)NCCc2csc(-c3ccc(F)cc3)n2)c(C)c1 | x | x | x | n | x | x
CCCCC[C@H](O)/C=C/[C@H]1OC(=O)C[C@H](O)[C@@H]1C/C=C\CCCC(=O)O | n | x | n | x | u | x
COc1ccc(/C(C)=N\NS(C)(=O)=O)c(OC)c1 | u | -84 | n | n | n | x
O=C(O)CCC(=O)NC1CCCCCCC1 | n | n | n | n | n | n
Cc1ccc(S(=O)(=O)Nc2ccc(Br)cc2/C=N/n2cnnc2)cc1 | n | n | n | n | 28.2µM | n
COc1cc2c(cc1OC)C1(CCCC1)C(N)=C2C#N | n | -100.0 | n | n | n | n
CC(=O)NNC(=S)NC(=O)c1cccc([N+](=O)[O-])c1 | 28µM | n | n | n | 8.9µM | x
CCc1nnc(NC(=O)CSc2nnc(-c3ccc(NS(=O)(=O)c4ccccc4)cc3)o2)s1 | 14.1µM | n | n | n | n | n
CCCCC[C@H](O)/C=C/C=C/C/C=C\CCCC(=O)O | n | x | n | x | n | x
CC1CN(S(=O)(=O)c2ccc(NC(=O)c3cc(-c4ccccc4O)n[nH]3)cc2)CC(C)O1 (stereo not given) | 14µM | n | n | u | n | n
O=C1OC(c2ccccc2)=N/C1=C\N1CCCCC1 | n | n | n | n | n | n
O=C(CSc1nnc(SCc2ccccc2)s1)NNC(=S)Nc1ccccc1 | 10µM | u | n | n | 3.2µM | n
O=C(O)c1cc(-c2ccc(/C=N/N3C(=O)C4C5C=CC(CC5)C4C3=O)o2)ccc1Cl (stereo not given) | x | x | n | n | 11.2µM | x
Cc1cccc(C2(c3cccc(C)c3)CC2C(=O)Nc2ccc([N+](=O)[O-])cc2O)c1 (stereo not given) | 18µM | n | n | u | n | x
COc1ccc(C2=Nn3c(nnc3-c3ccco3)SC2)cc1OC | u | n | n | u | u | n
Cc1[nH]c(=S)c(C#N)c(C)c1C(=O)Nc1ccccc1 | 22µM | n | n | n | u | n
Nc1nonc1-c1nc2ccccc2n1Cc1cccc(Cl)c1 | x | x | x | x | x | n
Cc1ccc(C)c(OCC(=O)Nc2ccc(N3CCOCC3)cc2)c1 | x | x | n | u | n | x
COCCNC(=O)CN(c1ccc(C)cc1)S(=O)(=O)c1ccc(SC)cc1 | n | n | n | n | n | n
CCCCn1c(=O)c2c(O)cc(=O)oc2c2ccccc21 | n | u | n | n | 16µM | n
O=C(N/N=C/c1cccnc1)C(O)(c1ccccc1)c1ccccc1 | n | n | n | n | n | n
Cc1cc(CN2CCCCC2)c(O)c(CN2CCCCC2)c1 | n | x | n[7.66 µM] | x | n[13.5 µM] | x
O=C1OC2(c3cc(Br)c(O)c(Br)c3Oc3c2cc(Br)c(O)c3Br)c2c(Cl)c(Cl)c(Cl)c(Cl)c21 | 13µM | x | x | x | 25µM | x
SMILES | HPGD block | PNC assembly inh | KinaseGlo FLuc | LMNA splice mod | ALDH1A1 block | IMPase inh
O=C(Nc1nc2c(s1)CCCC2)c1cccs1 | n | n | u | n | n | n
S=C1NC2=C(CCCC2=C2SCCCS2)C(c2ccccc2)N1 (stereo not given) | x | x | n | x | 1µM | x
O=C(NC(=S)Nc1ccc(Cc2ccncc2)cc1)c1ccc(F)cc1 | x | x | n | n | 20µM | x
CCCCNC(=S)N(C)/N=C/c1ccccc1C(=O)O | n | n | n | n | n | n
CC(C)Cc1csc(NC(=O)c2ccccc2Cl)c1C(=O)O | 14.1µM | n | n | u | u | x
c1ccc(-c2csc3ncnc(NCCN4CCOCC4)c23)cc1 | n | n | n | u | n | n
c1ccc2[nH]c(SCc3ccc(-c4nnco4)cc3)nc2c1 | n | n | n | u | n | n
CCOc1c(Br)cc(/C=C2/SC(=O)N(CC(=O)N3CCCC3)C2=O)cc1OC | n | n | n | n | n | n
O=S(=O)(c1cc(Cl)ccc1Cl)N1CCCCC1 | n | u | n | n | n | n
S=c1[nH]nc(-c2ccco2)n1/N=C/C=C/c1ccco1 | 14µM | u | n | n | n | x
CC1=C(C(=O)OC(C)C)C(c2coc3ccccc3c2=O)C2=C(CCCC2=O)N1 (stereo not given) | n | -81 | n | n | n | n
CC(=O)c1cccc(Nc2ncnc3c2cnn3-c2cccc(Cl)c2)c1 | x | x | x | n | x | x
COC(=O)[C@@H]1CC[C@H](C)[C@@H](c2ccc(C)cc2)N1C(=O)c1ccc(/C=N\O[C@@H](C)c2cc(-c3c(C)cc(C)cc3C)no2)cc1 | x | x | x | x | n[13.5 µM] | x
COc1cc(C(=O)NCC2CCCO2)cc(OC)c1OC (stereo not given) | n | n | n | n | n | u
COC(=O)CCCCCN1C(=O)/C(=C\c2ccncc2)SC1=S | x | x | x | x | 25µM | x
O=C(Cn1cccc1)NC1CCCCCC1 | 14.1µM | n | n | n | n | n
COc1cccc(NC(=O)COC(=O)c2ccc(S(=O)(=O)NCc3ccco3)cc2)c1 | n | n | n | n | n | n
CN(C(=O)Cn1nnc(-c2cccc(C(F)(F)F)c2)n1)C1CCCCC1 | n | n | n | n | 35µM | n
NC(=S)NNc1c(F)c(F)c(F)c(F)c1F | x | x | n | n | 8.9µM | x
COc1cc(N(C)C)c([N+](=O)[O-])cc1C(=O)N1CCN(Cc2ccccc2)CC1 | x | x | n | n[9.22 µM] | 10µM | x
O=C(NCc1ccc2c(c1)OCO2)C1CC(c2ccccc2O)=NO1 (stereo not given) | n | n | n | n | 11µM | n
Cc1cccc(-n2ncc3c(N4CCCCCC4)ncnc32)c1 | x | x | x | n | x | x
O=C(CN1C(=O)S/C(=C/c2cc(Br)cs2)C1=O)N1CCOCC1 | n | n | n | n | 22µM | n
C/C(=N\NC(=O)CNc1ccc(F)cc1)c1cc2ccccc2o1 | x | x | n | n | 11µM | x
C/C(=N\NC(=O)C(N)=O)c1cccc([N+](=O)[O-])c1 | x | x | n | x | n | x
Cc1cc(C(=O)NCC(=O)OCC(=O)Nc2ccc(OC(F)F)cc2)ccc1[N+](=O)[O-] | n | n | n | n | 3.2µM | x
COc1ccc(S(=O)(=O)NCc2ccc(C(=O)N3CCc4ccccc4C3)cc2)cc1 | 2.8µM | u | n | u | n | x
O=C(Nc1ccccc1C(=O)NCC1CCCO1)c1ccccc1 (stereo not given) | n | n | n | n | n | n
